Experimental data: PubChem BioAssay (Tox21)
Several values for one entry are separate records, joined by “and”; a condition that tells them apart may be missing. Equal entries are not always repeated. Records with an inconclusive call do not appear. Where a call stands in place of a potency, no number is given. More than one record can exist for a structure, and the calls need not agree. Activity calls are given as the source filed them. Unless noted, calls come from the whole dose curve; as a rule, active = well fitted curve in the direction sought with a large enough effect in the repeat runs; inconclusive = weak or mixed curves; inactive = no such curve, though single readings can be large; an effect the other way counts as inactive or inconclusive.

What was measured:
[1] = A CellTox Green Cytotoxicity Assay to monitor cytotoxicity in HepG2 cells - 0 hour (AID 1224882); note: nearly all actives have a fitted effect of over 35% in size; note: potency is the fitted concentration of half-maximal effect
Method in brief: (§1)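 Cells and non-lytic dye reagent are dispensed together (600 HepG2 cells/well) and incubated 5 h before DMSO compound transfer. Kinetic fluorescence is then recorded in the same wells during 40 h at 37 C.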

[2] = A CellTox Green Cytotoxicity Assay to monitor cytotoxicity in HepG2 cells - 32 hour (AID 1224883); note: nearly all actives have a fitted effect of over 50% in size; note: potency is the fitted concentration of half-maximal effect
Method in brief: as §1

[3] = A CellTox Green Cytotoxicity Assay to monitor cytotoxicity in HEK293 cells - 8 hour (AID 1224884); note: nearly all actives have a fitted effect of over 35% in size; note: potency is the fitted concentration of half-maximal effect
Method in brief: (§2)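 Cells (HEK293, 600/well) and dye reagent are dispensed together. After 5 h at 37 C, 23 nL compound is pinned in. Plates stay at 37 C for 40 h with fluorescence read at 0h, 8h, 16h, 24h, 32h and 40h.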

[4] = qHTS RealTime-Glo MT Cell Viability Assay in HepG2 cells - 16 hour (AID 1224885); note: nearly all actives have a fitted effect of over 50% in size; note: potency is the fitted concentration of half-maximal effect
Method in brief: (§3)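 Tox21 10K library screened in qHTS format on HepG2 cells carrying RealTime-Glo reagents. Compounds were added after a 5 h preincubation, and the luminescent signal from continuous culture was measured repeatedly during 40 h treatment.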

[5] = qHTS RealTime-Glo MT Cell Viability Assay in HEK293 cells - 8 hour (AID 1224887); note: nearly all actives have a fitted effect of over 50% in size; note: potency is the fitted concentration of half-maximal effect
Method in brief: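 Real-time viability in HEK293: signal arises when living cells convert a prosubstrate for NanoLuc in the medium, so luminescence tracks viable cell number. Compound (23 nL, DMSO) added 5 h post-seeding; kinetic reads at 0–40 h, 37 C.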

[6] = A CellTox Green Cytotoxicity Assay to monitor cytotoxicity in HEK293 cells - 16 hour (AID 1224888); note: nearly all actives have a fitted effect of over 35% in size
Method in brief: as §2

[7] = qHTS RealTime-Glo MT Cell Viability Assay in HepG2 cells - 0 hour (AID 1224889); note: nearly all actives have a fitted effect of over 50% in size
Method in brief: as §3

[8] = qHTS assay to identify small molecule antagonists of the estrogen receptor alpha (ER-alpha) signaling pathway using the BG1 cell line in the presence of 0.1 nM 17-beta-estradiol - cell viability counter screen (AID 1259241); note: nearly all actives have a fitted effect of over 40% in size; note: potency is the fitted concentration of half-maximal effect
Method in brief: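 In this screen, hormone-deprived VM7Luc4E2 cells were seeded at 4,000 per well, dosed with compound and 0.1 nM estradiol final, and incubated 22 hr at 37C and 5% CO2; fluorogenic live-cell protease signal reported viability.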

[9] = qHTS assay to identify small molecule antagonists of the androgen receptor (AR) signaling pathway using the MDA cell line in the presence of 0.5 nM R1881 - cell viability counter screen (AID 1259242); note: nearly all actives have a fitted effect of over 45% in size; note: potency is the fitted concentration of half-maximal effect
Method in brief: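 Steps: plate MDA-kb2 cells, rest 5 hr at 37C without CO2; pin in compounds in DMSO; add R1881 to 0.5 nM final; incubate 16 hr; add CellTiter-Fluor, 30 min; read fluorescence.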

[10] = biological target: Androgen receptor (Homo sapiens) (UniProt P10275); assay: qHTS assay to identify small molecule antagonists of the androgen receptor (AR) signaling pathway using the MDA cell line in the presence of 0.5 nM R1881 (AID 1259243)
Chain of Androgen receptor (Homo sapiens) (P10275 whole entry, looked up): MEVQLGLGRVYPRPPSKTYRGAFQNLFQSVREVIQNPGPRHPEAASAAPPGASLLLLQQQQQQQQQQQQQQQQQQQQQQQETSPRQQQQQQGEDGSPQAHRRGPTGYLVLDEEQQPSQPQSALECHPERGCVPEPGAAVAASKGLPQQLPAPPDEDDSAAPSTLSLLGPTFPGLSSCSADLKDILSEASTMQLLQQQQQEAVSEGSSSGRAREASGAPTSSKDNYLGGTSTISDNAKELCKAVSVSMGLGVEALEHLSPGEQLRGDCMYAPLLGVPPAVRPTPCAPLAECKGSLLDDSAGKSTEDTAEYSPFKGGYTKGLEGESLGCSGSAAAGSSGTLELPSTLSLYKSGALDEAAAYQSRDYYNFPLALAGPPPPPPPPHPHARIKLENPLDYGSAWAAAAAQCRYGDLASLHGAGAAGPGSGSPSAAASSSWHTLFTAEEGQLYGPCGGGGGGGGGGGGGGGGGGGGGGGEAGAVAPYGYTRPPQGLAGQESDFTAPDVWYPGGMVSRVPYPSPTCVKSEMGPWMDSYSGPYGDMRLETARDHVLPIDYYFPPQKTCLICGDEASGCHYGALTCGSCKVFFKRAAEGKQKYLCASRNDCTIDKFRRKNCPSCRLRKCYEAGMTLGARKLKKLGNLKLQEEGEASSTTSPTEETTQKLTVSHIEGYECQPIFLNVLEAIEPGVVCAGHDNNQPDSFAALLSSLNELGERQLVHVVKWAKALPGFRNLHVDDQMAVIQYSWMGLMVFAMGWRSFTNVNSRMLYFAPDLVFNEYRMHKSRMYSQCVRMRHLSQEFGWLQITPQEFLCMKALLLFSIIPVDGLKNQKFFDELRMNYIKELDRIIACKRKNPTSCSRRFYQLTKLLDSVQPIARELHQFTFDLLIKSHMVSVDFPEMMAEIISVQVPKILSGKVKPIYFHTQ
Method in brief: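 Stably transfected MDA-kb2 cells express luciferase from an MMTV promoter bearing both AR and GR response elements. Compounds plus 0.5 nM R1881 (final) were incubated 16 hr at 37C without CO2, then luminescence measured.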

[11] = biological target: Estrogen receptor (Homo sapiens) (UniProt P03372); assay: qHTS assay to identify small molecule antagonists of the estrogen receptor alpha (ER-alpha) signaling pathway using the BG1 cell line in the presence of 0.1 nM 17-beta-estradiol (AID 1259244); note: nearly all actives have a fitted effect of over 50% in size; note: potency is the fitted concentration of half-maximal effect
Chain of Estrogen receptor (Homo sapiens) (P03372 whole entry, looked up): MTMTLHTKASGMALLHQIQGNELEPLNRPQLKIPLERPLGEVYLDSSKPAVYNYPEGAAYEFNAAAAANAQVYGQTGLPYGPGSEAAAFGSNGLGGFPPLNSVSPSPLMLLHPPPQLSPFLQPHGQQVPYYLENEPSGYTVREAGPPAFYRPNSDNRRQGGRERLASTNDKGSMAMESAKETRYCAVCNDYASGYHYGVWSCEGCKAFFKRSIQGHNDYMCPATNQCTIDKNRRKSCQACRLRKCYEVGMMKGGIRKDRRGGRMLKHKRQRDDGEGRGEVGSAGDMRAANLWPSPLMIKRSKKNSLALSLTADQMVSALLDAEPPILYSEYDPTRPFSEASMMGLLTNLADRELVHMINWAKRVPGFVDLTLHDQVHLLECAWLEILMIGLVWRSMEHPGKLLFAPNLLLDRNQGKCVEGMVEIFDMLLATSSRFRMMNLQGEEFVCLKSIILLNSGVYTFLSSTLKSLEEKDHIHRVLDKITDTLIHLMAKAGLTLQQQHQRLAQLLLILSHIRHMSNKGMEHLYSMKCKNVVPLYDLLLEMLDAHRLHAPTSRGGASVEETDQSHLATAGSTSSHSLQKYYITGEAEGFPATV
Method in brief: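 Antagonist mode: compounds in DMSO are pinned onto VM7Luc4E2 reporter cells, 0.1 nM final 17beta-estradiol is added, and after 22 h at 37C luciferase luminescence is measured with ONE-Glo.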

[12] = qHTS assay to identify small molecule HDAC inhibitors (AID 1259364);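 note: wild-type HCT-116 cells with endogenous class I/II HDAC activity; top concentration of the series differs between compounds; nearly all actives have a fitted effect of over 45% in size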
Method in brief: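 Cells (HCT-116, wild type) are seeded at 1,500 per well, incubated overnight, treated with compound in DMSO for 2 hr, then developed with HDAC-Glo I/II reagent for 30 min at room temperature.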

[13] = qHTS assay to identify small molecule agonists of the sonic hedgehog signaling (Shh) pathway - cell viability counter screen (AID 1259366); note: nearly all actives have a fitted effect of over 50% in size; note: potency is the fitted concentration of half-maximal effect
Method in brief: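 In quantitative high-throughput format, 3T3 Gli1-Luc cells were exposed to compounds for 24hr and multiplexed for viability using CellTiter-Fluor, incubated 1hr at 37C before the fluorescence read.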

[14] = qHTS assay to identify small molecule antagonists of the sonic hedgehog signaling (Shh) pathway - cell viability counter screen (AID 1259367); note: nearly all actives have a fitted effect of over 55% in size; note: potency is the fitted concentration of half-maximal effect
Method in brief: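 Conditioned medium drove Shh signaling in 3T3 Gli1-Luc cells exposed to compounds at 37C and 5% CO2. Viability was determined from CellTiter-Fluor fluorescence, with reagent incubated 1 hr after 23 hr of treatment.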

[15] = qHTS assay to identify small molecule agonists of the sonic hedgehog signaling (Shh) pathway (AID 1259368; calls by dose curve;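 note: NIH/3T3-derived 3T3Gli1-Luc cells carrying a stable Gli1-driven firefly luciferase reporter; series mostly up to about 92 µM; nearly all actives have a fitted effect of over 15% in size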)
Method in brief: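 Cells of a mouse NIH/3T3 clone stably expressing luciferase under the Gli1 transcriptional response element are exposed to test chemicals for 24 hr at 37 C. Pathway activation is detected as a rise in luminescence.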

[16] = qHTS assay to identify small molecule antagonists of the sonic hedgehog signaling (Shh) pathway (AID 1259369; calls by dose curve; note: nearly all actives have a fitted effect of over 45% in size; note: potency is the fitted concentration of half-maximal effect)
Method in brief: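 Cells are plated and held 4hr at 37 C, compounds (DMSO) are pinned in, conditioned medium is added to stimulate the pathway, and after 24hr luciferase reagent is added for 30min before luminescence is read.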

[17] = A CellTox Green Cytotoxicity Assay to monitor cytotoxicity in HepG2 cells - 8 hour (AID 1224890); note: nearly all actives have a fitted effect of over 45% in size; note: potency is the fitted concentration of half-maximal effect
Method in brief: as §1

[18] = qHTS assay to identify small molecule HDAC inhibitors - cell viability counter screen (AID 1259365)
Method in brief: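 Measured quantity is CellTiter-Glo luminescence from wild-type HCT-116 cells after compound incubation of 2hr at 37C, 5% CO2; reagent developed 30min at room temperature.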

[19] = qHTS assay to identify small molecule phospholipidosis (PLD) inducers (AID 1259344; active = well fitted curve in the direction sought with a large enough effect; an effect the other way counts as inactive or inconclusive)
Method in brief: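 After 4 h attachment on collagen I, HepG2 cells were dosed with compound alongside LipidTOX Red, kept 24 h at 37 C, fixed, and imaged for lamellar phospholipid pits.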

[20] = qHTS RealTime-Glo MT Cell Viability Assay in HEK293 cells - 24 hour (AID 1224886)
Method in brief: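 Luminescence generated by NanoLuc from substrate produced by living HEK293 cells served as the viability signal. Each value reflects the reading at its stated time point during continuous 40 h compound exposure at 37 C.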

| SMILES | Potency [1] | Potency [2] | Potency [3] | Potency [4] | Potency [5] | Potency [6] | Potency [7] | Potency [8] | Potency [9] | Potency [10] | Potency [11] | Potency [12] | Potency [13] | Potency [14] | Potency [15] | Potency [16] | Potency [17] | Potency [18] | outcome [19] | Potency [20] |
| --- | --- | --- | --- | --- | --- | --- | --- | --- | --- | --- | --- | --- | --- | --- | --- | --- | --- | --- | --- | --- |
| O=[N+]([O-])c1ccc(Cl)c([N+](=O)[O-])c1 | inactive | 35.2 µM (active) and 24.5 µM (active) | inactive | 39.5 µM (active) and 17.4 µM (active) | 14 µM (active) and 17.4 µM (active) | inactive | inactive | 27.7 µM (active) and 54.5 µM (active) | 24.7 µM (active) and 21.7 µM (active) | 12.4 µM (active) | 31.1 µM (active) and 43.3 µM (active) | inactive | 5.53 µM (active) and 13.7 µM (active) | 3.92 µM (active) and 10.9 µM (active) | inactive | 1.1 µM (active) and 6.86 µM (active) | – | – | – | – |
| ClCC(Cl)CCl | inactive | inactive | inactive | inactive | inactive | inactive | inactive | inactive | inactive | – | – | inactive | inactive | inactive | inactive | inactive | inactive | inactive | – | – |
| NN=C(N)N | inactive | inactive | inactive | inactive | inactive | inactive | inactive | inactive | inactive | – | – | – | inactive | inactive | inactive | inactive | – | inactive | inactive | – |
| CCCCCCCCCc1ccc(O)cc1 | inactive | 39.3 µM (active) and 34.7 µM (active) | inactive | inactive | 6.99 µM (active) and 4.36 µM (active) | inactive | inactive | inactive | inactive | – | inactive | inactive | inactive | inactive | inactive | 30.9 µM (active) and 43.3 µM (active) | – | inactive | – | – |
| CCC(=O)Nc1ccc(Cl)c(Cl)c1 | inactive | inactive | inactive | inactive | – | inactive | inactive | inactive | inactive | 7 µM (active) and 13.7 µM (active) | – | inactive | inactive | inactive | inactive | – | inactive | inactive | – | – |
| CCCCCCCCCCCCCl | inactive and 19.5 µM (active) | inactive and 12.3 µM (active) | inactive and 19.5 µM (active) | inactive | inactive | – | inactive | inactive | inactive | – | inactive | – | inactive | inactive | inactive | inactive | inactive and 12.3 µM (active) | inactive | – | – |
| CCNCC | inactive | inactive | inactive | inactive | inactive | inactive | inactive | inactive | inactive | – | – | – | inactive | inactive | inactive | inactive | – | inactive | – | – |
| C[N+](C)(C)C | inactive | inactive | inactive | inactive | inactive | inactive | inactive | inactive | inactive | – | inactive | – | inactive | inactive | inactive | inactive | inactive | inactive | – | – |
| NC(=O)CN1CCCC1=O | inactive | inactive | inactive | inactive | inactive | inactive | inactive | inactive | inactive | – | – | – | inactive | inactive | inactive | inactive | inactive | inactive | inactive | – |
| N#CC(c1ccccc1)c1ccccc1 | inactive | inactive | inactive | inactive | inactive | inactive | inactive | inactive | inactive | – | – | inactive | inactive | inactive | inactive | inactive | inactive | inactive | – | – |
| C=CC(=O)OCC(CC)(COC(=O)C=C)COC(=O)C=C | inactive | 14.2 µM (active) | inactive | 25.2 µM (active) and 13.8 µM (active) | 28.3 µM (active) and 21.9 µM (active) | inactive | inactive | 70.4 µM (active) | 31.5 µM (active) | 4.99 µM (active) and 13.7 µM (active) | 22.3 µM (active) and inactive | inactive | 11.2 µM (active) and 9.69 µM (active) | 8.87 µM (active) and 9.69 µM (active) | inactive | 2.23 µM (active) and 3.06 µM (active) | – | – | – | – |
| Clc1ccc(C(Cl)(Cl)Cl)cc1 | inactive | inactive | inactive | inactive | inactive | inactive | inactive | inactive | inactive | – | inactive | – | inactive | inactive | inactive | inactive | inactive | inactive | – | – |
| CCCCC(C#N)(Cn1cncn1)c1ccc(Cl)cc1 (stereo not drawn) | inactive | – | inactive | inactive | inactive | inactive | inactive | inactive | inactive | – | inactive | – | inactive | inactive | inactive | inactive | inactive | inactive | – | inactive |
| CC1CC(=O)O1 (stereo not drawn) | inactive | inactive | inactive | inactive | inactive | inactive | inactive | inactive | inactive | – | – | – | inactive | inactive | inactive | inactive | inactive | inactive | – | – |
